Measured values from PubChem BioAssay (NCI).
Where “and” joins values, the source holds several entries; their conditions need not be identical. Equal entries are not always repeated. Compounds without any hit were thinned out: in the full panel of roughly 83,000, 20% have a hit.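 Results are percent growth after 48 hours of single-concentration exposure. 100 means growth as in untreated cells, lower positive values show inhibition; negative values down to -100 show cell death.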 Calls of active or inactive are those of the source. The calls were made as follows: active = growth percent below 10; inactive = the rest.

System: HL-60(TB) leukemia
Assay: NCI-60 one-dose screen, 48 h (100 = growth as untreated, 0 = no growth, -100 = all killed)
Conditions: 10 µM unless noted

SMILES	growth
CCc1ccc(C(=O)/C=C/C23c4ccccc4C(c4ccccc42)C2C(=O)NC(=O)C23)cc1 (stereo not given)	-12.3% (active)
Oc1c(CN2CCCCC2)ccc2cccnc12	58.3% (inactive) and 18.2% (inactive)
O=[N+]([O-])c1ccc(C2N(Cc3ccc(Cl)cc3)CCN2Cc2ccc(Cl)cc2)cc1	86.9% (inactive)
CCCCCn1sc(=O)n(Cc2ccc(CNC(=O)C(C)c3ccc(CC(C)C)cc3)cc2)c1=O (stereo not given)	102% (inactive) and -34.5% (active)
C#Cc1cccc(NC(=O)c2ccccc2NC(=O)CCl)c1	91.6% [8.25 µM] (inactive)
Cc1ccc(/C=N/NC(N)=S)s1	101% (inactive)
CCN(CC)CCNC(=O)c1cn2ncnc(Oc3ccc(NC(=O)Nc4ccc(Cl)c(C(F)(F)F)c4)c(F)c3)c2c1C	-45% (active)
Fc1ccc(-c2nn(-c3ccccc3)cc2-c2nc3ccccc3o2)cc1	77.3% (inactive)
COc1cc2c(cc1OC)N(CCO)C1=C(C(=O)OC1)C2c1ccc(Cl)c(Cl)c1 (stereo not given)	93.4% (inactive)
CCCCN(CCCC)CC(C)(C)C(O)c1ccc(OC)c2ccccc12 (stereo not given)	56.3% (inactive)
O=C(O)CCCCSc1ncnc2nc[nH]c12	103% (inactive)
O=C(CCc1nnc(Cn2cnc3nc[nH]c3c2=O)o1)c1nc2ncccc2[nH]1	99.9% (inactive)
O=S(=O)(NCCCNc1cc(-c2cn(-c3ccccc3)nc2-c2cccc(O)c2)ccn1)c1ccc(Cl)cc1	1.22% (active)
c1ccc2c(c1)CCN(NCCN1CCCC1)C2	96.9% (inactive)
CC(=O)C1=C(O)C=C2Oc3c(C(=O)/C=C/c4c(Cl)cccc4Cl)c(O)c(C)c(O)c3[C@]2(C)C1=O	-39.3% (active)
CN(C)CCNC(=O)c1cccc(-c2cnc3ccc(-c4ccc5c(c4)OCO5)nn23)c1	64.1% (inactive)
CC(C)(C)NC(=O)C(OC(=O)C1CCc2cc(F)ccc2O1)c1ccccc1Cl (stereo not given)	103% (inactive)
OCC1OC(n2cnc3c(=S)nc[nH]c32)C(O)C1O (stereo not given)	120% (inactive) and 50.9% (inactive)
Cc1cccc2nnc(-c3ccccc3)n12	99% (inactive)
COc1ccc(/C=C(/C#N)n2nnc3cccc(F)c32)cc1	-9.75% (active)

SMILES	growth
CCCCn1c(=O)c(C2CNC(=O)c3ccccc3N2)cc2ccccc21 (stereo not given)	96.7% (inactive)
NS(=O)(=O)c1ccc(CCN2C(=O)C=CC2=O)cc1	99.6% (inactive)
Cc1cc(N2CCCC2)nc(N(CCCNc2ccnc3cc(Cl)ccc23)Cc2ccc3c(c2)OCO3)n1	-62.9% (active)
CCOc1cc(Br)c(C(C)NC(=O)c2cccc(OC)c2)cc1OCC (stereo not given)	45.7% (inactive)
CCN1/C(=C\c2cc[n+](CC)c3ccccc23)C=Cc2ccccc21	5.97% (active)
O=C(CCc1nnc2sc(-c3ccc(Cl)cc3Cl)nn12)c1nc2ccccc2[nH]1	3.48% (active)
Cc1c(O)c(N=Nc2ccc(C(=O)O)c(O)c2)c2ccccc2c1O	77.4% (inactive)
CC(C)(C)C1=CC(=O)C(C(C)(C)C)=CC1=O	92.5% (inactive) and 106% (inactive)
O=c1cc(-c2ccccc2)oc2cc(OCc3cn(Cc4ccc(F)cc4)nn3)cc(OCc3cn(Cc4ccc(F)cc4)nn3)c12	98% (inactive)
Fc1cc(C2=NNC(c3ccc[nH]3)C2)ccc1-n1ccc(C(F)(F)F)n1 (stereo not given)	55.3% (inactive)
[B-][N+](CC)(CC)c1ccccc1	45.6% (inactive)
CC[C@@H]1NC(=O)[C@@H]2CCCCN2C(=O)[C@@H]2CCCN2C(=O)[C@@H](NC(=O)[C@H](Cc2cc(F)cc(F)c2)NC(=O)Nc2ccc(C3CC3)cc2F)[C@H](C)OC(=O)[C@@H]2C[C@@H](C)CN2C1=O	5.69% (active)
COc1ccc(Cc2cc(-c3ccccc3)nn(Cc3ccccc3)c2=O)cc1OC	25.8% (inactive)
O=C(O)c1ccc(Br)nc1	94.4% (inactive)
CCOC(=O)C1=C(NC)OCC1=O	91.7% (inactive)
CNC(=O)c1c(NC(=O)c2ccc(C(F)(F)F)cc2)sc2c1CCC(=O)C2	-16.5% (active)
COc1cc(C)cc2oc3oc(=O)c(-c4nc5ccccc5s4)cc3c(=O)c12	109% (inactive)
COC(C(=O)[C@@H](O)[C@@H](C)O)[C@@H]1Cc2cc3cc(O[C@H]4C[C@@H](O[C@H]5C[C@@H](O)[C@H](O)C(C)O5)[C@H](O)C(C)O4)c(C)c(O)c3c(O)c2C(=O)[C@H]1O[C@H]1C[C@@H](O[C@H]2C[C@@H](O[C@H]3C[C@@H](O)[C@H](OC)C(C)O3)[C@@H](O)C(C)O2)[C@H](O)C(C)O1 (stereo not given in full)	-5.47% (active)
COc1cc2c(cc1OCCCN1CCN(CCCOc3cc4c(cc3OC)C(=O)N3C[C@H](F)C[C@H]3C=N4)CC1)N=C[C@@H]1C[C@@H](F)CN1C2=O	-28.8% (active)
O=C1NC(c2ccc(Cl)c(Cl)c2)=C/C1=C\c1ccccc1	94.1% (inactive)
